Experimental data taken from the supplement of paper PMC10849652.
Of roughly 8,800 targets only a part is listed; those with a hit were picked by preference. About 0.5% of all pairs of compound and target were hits. Unmarked numbers belong to inactive results.

Tests used:
Test in all cases: log2 fold change, soluble protein after heating vs DMSO (PISA); higher = thermal stabilisation; K562 lysate, 10 uM; active = over 0.2 and 3.5 SD of the protein, either way, in both replicates (recomputed)
erlotinib = compound: C#Cc1cccc(Nc2ncnc3cc(OCCOC)c(OCCOC)cc23)c1 [erlotinib]
Procedure, shortened: (§1)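 Pellets of K562 cells were dounce-homogenised in PBS pH 7.4 with 1 mM MgCl2, and the crude extract was held at 1 mg/mL protein for a 30 min treatment with 10 μM compound. Aliquots were heated for 3 min over 48°C-58°C and pooled before NP-40 was added to 0.5% at 4°C. The supernatant from 21,000xg for 90 min was quantified by TMTpro 16plex LC-MS/MS with channel sums equalised. Values are reported from duplicates as log-two fold change in thermal stability relative to solvent controls.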

[1] = compound: C/C(=N\NC(=O)C1=CC(=CC=C1)S(=O)(=O)N2CCOCC2)/C3=C(C=CC(=C3)Cl)O
Procedure, shortened: as §1

[2] = compound: C1=CC(=CC=C1C2=NC3=C(N2)C=C(C=C3)C(=O)N)OC4=CC=C(C=C4)Cl
Procedure, shortened: as §1

[3] = compound: C1=CC2=C(C=CC(=C2)/C=C\3/C(=O)NC(=NCC4=CC=CS4)S3)N=C1
Procedure, shortened: as §1

[4] = compound: C1=CC2=NC=CN=C2C=C1/C=C/3\C(=O)NC(=O)S3
Procedure, shortened: as §1

[5] = compound: C1=CC=C(C=C1)C2=NC(=C(N2)C3=CC=NC=C3)C4=CC(=C(C=C4)Cl)O
Procedure, shortened: as §1

[6] = compound: C1=CC=C2C(=C1)C3=NNC4=CC=CC(=C43)C2=O
Procedure, shortened: as §1

[7] = compound: C1CCN(C1)C(=O)NC2=CC=CC(=C2)NC3=NC=C(C(=N3)NCCC4=CN=CN4)Br
Procedure, shortened: as §1

[8] = compound: C1CN(CCC1(CC2=CC=C(C=C2)Cl)N)C3=NC=NC4=C3C=CN4
Procedure, shortened: as §1

IRAK-1-4 Inhibitor I = compound: C1COCCN1CCN2C3=CC=CC=C3N=C2NC(=O)C4=CC(=CC=C4)[N+](=O)[O-] [IRAK-1-4 Inhibitor I]
Procedure, shortened: as §1

ibrutinib = compound: C=CC(=O)N1CCC[C@@H](n2nc(-c3ccc(Oc4ccccc4)cc3)c3c(N)ncnc32)C1 [ibrutinib]
Procedure, shortened: as §1

[9] = compound: CC(=O)c1cnc2ccc(-c3cc(Cl)c(O)c(Cl)c3)nc2c1N[C@H]1CC[C@H](CN(C)C)CC1
Procedure, shortened: as §1

ralimetinib = compound: CC(C)(C)Cn1c(N)nc2ccc(-c3[nH]c(C(C)(C)C)nc3-c3ccc(F)cc3)nc21 [ralimetinib]
Procedure, shortened: as §1

[10] = compound: CC(C)(O)CC(=O)NCCn1ccc2ncnc(Nc3ccc(Oc4cccc(C(F)(F)F)c4)c(Cl)c3)c21
Procedure, shortened: as §1

[11] = compound: CC(C)C1=C2N=C(C=C(N2N=C1)NCC3=CC=CC=C3)NCCCCCCN
Procedure, shortened: as §1

[12] = compound: CC1=C(C(CC(=O)N1)C2=CC=C(C=C2)C(F)(F)F)C(=O)NC3=C(C=C4C(=C3)C=NN4)F
Procedure, shortened: as §1

[13] = compound: CC1=C(C2=C(C=C1)C(=O)C3=CC=CC=C3N2CCCN)C
Procedure, shortened: as §1

[14] = compound: CC1=C(C=C(C=C1)NC(=O)C2=CC(=CC=C2)C(C)(C)C#N)NC3=CC4=C(C=C3)N=CN(C4=O)C
Procedure, shortened: as §1

[15] = compound: CC1=C(C=C(C=C1)NC(=O)C2=CC(=CC=C2)N(C)C)NC(=O)C3=CC=C(C=C3)O
Procedure, shortened: as §1

[16] = compound: CC1=CC=C(C=C1)SC2=C3C=C(SC3=CN=C2)C(=O)N
Procedure, shortened: as §1

UniProt O15530, sequence (O15530 whole entry, looked up): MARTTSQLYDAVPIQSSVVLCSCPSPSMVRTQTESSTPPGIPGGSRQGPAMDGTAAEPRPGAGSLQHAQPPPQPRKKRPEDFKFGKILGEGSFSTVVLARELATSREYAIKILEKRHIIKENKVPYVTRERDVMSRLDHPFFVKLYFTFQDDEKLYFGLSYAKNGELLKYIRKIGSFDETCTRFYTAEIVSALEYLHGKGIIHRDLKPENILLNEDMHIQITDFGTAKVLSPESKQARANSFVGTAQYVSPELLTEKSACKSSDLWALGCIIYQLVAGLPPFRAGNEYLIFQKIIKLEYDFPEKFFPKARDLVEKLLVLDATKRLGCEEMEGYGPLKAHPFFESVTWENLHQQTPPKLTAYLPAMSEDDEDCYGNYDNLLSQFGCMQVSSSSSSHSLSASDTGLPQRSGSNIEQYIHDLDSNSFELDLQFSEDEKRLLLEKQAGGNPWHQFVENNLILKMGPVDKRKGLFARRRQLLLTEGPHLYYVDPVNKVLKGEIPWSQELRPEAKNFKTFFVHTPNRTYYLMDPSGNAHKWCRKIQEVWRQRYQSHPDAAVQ
UniProt Q9H3S7, sequence (Q9H3S7 whole entry, looked up): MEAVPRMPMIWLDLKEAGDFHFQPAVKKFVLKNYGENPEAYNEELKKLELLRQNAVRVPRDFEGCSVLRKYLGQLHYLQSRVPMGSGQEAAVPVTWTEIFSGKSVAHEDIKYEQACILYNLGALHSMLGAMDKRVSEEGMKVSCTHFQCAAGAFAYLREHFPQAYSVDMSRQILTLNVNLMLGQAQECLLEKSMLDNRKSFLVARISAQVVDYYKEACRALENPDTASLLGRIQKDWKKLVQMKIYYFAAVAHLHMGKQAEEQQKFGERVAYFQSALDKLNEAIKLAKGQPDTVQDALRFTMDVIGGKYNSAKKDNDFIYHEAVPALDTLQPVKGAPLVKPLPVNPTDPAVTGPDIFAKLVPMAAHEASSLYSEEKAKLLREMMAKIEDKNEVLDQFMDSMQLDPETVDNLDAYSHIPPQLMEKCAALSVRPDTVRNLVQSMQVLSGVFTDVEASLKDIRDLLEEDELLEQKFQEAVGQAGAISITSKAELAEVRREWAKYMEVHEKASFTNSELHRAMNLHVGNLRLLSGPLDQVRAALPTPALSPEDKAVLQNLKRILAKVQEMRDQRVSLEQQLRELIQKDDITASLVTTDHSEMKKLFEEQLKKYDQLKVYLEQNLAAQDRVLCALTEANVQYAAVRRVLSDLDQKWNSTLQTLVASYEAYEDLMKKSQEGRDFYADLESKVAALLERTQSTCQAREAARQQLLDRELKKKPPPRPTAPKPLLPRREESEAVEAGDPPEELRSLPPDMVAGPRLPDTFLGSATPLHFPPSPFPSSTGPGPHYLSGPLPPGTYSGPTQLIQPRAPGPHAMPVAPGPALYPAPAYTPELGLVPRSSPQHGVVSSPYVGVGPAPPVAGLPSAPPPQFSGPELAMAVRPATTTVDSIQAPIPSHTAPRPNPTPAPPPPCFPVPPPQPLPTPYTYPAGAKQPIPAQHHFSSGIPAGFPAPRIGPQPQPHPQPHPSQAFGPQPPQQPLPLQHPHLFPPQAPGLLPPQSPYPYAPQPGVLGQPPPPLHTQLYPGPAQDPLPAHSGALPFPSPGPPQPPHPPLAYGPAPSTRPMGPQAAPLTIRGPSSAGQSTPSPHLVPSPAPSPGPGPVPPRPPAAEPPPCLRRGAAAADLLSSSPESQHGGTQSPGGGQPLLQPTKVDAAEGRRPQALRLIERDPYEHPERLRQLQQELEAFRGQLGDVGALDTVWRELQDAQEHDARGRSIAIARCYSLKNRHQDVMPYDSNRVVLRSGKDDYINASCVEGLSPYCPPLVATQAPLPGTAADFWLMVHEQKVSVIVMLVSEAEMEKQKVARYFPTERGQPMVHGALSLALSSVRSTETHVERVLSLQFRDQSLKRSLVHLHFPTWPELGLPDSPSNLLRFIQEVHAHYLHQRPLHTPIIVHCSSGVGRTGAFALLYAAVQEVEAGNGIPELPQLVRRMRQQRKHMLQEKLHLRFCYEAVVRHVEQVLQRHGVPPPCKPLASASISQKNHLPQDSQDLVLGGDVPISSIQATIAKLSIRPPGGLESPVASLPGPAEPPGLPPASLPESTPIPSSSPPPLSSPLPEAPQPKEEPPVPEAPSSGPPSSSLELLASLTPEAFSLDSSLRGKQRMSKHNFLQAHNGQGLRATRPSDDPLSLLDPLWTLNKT
UniProt P42356, sequence (P42356 whole entry, looked up): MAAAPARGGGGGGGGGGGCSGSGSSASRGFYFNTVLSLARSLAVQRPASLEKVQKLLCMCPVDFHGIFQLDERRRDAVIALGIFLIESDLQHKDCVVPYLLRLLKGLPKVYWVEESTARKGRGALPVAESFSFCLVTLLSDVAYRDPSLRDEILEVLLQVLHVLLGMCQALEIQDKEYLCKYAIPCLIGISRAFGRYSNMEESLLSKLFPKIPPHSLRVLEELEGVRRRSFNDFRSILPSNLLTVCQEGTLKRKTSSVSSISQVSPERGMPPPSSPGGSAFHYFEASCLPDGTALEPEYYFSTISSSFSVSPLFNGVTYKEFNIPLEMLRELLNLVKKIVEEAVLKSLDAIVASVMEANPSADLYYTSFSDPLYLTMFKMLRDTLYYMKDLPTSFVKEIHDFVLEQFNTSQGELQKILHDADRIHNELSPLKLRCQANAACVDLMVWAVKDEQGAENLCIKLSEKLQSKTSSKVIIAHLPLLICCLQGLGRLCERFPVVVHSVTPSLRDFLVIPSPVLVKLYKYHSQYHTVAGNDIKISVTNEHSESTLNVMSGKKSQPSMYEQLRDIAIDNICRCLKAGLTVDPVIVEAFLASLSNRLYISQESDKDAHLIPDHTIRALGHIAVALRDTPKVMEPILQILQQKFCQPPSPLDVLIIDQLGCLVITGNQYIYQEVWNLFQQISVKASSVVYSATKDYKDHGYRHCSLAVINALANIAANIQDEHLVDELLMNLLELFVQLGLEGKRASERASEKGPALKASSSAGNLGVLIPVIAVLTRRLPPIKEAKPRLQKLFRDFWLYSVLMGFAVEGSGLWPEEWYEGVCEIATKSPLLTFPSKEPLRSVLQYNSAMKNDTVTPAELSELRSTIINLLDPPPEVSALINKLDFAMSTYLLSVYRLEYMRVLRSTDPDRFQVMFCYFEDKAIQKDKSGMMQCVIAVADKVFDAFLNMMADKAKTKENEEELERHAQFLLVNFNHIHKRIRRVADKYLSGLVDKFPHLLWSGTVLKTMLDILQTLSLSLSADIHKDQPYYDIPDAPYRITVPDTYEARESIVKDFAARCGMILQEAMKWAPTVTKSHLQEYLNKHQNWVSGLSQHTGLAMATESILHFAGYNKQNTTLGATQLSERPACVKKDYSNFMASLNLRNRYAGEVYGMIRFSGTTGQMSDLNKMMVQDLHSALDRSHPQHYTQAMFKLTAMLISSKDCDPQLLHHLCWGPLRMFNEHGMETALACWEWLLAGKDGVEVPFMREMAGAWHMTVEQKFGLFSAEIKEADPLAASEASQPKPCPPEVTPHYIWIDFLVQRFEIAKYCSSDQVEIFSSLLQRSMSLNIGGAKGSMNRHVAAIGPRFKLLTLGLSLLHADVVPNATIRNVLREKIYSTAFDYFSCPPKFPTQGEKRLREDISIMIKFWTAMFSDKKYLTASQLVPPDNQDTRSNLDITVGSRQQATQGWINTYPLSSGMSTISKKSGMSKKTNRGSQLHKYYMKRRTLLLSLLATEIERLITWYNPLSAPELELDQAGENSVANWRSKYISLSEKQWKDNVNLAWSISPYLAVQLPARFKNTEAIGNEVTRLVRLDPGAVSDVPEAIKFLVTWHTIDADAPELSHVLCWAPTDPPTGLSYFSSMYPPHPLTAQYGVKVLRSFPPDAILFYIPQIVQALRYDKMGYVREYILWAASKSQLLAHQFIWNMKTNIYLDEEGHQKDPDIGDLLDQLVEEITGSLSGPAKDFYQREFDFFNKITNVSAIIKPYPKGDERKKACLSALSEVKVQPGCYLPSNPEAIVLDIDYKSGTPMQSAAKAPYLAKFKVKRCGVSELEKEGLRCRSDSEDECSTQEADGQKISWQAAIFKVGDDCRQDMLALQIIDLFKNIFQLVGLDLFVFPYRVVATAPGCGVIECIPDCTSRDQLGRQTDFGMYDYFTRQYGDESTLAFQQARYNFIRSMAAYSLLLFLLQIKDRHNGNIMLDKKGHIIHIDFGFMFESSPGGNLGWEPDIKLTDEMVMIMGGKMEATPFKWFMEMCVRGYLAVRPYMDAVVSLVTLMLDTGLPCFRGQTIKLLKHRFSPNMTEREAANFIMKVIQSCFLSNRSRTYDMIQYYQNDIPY
UniProt Q15366, sequence (Q15366 whole entry, looked up): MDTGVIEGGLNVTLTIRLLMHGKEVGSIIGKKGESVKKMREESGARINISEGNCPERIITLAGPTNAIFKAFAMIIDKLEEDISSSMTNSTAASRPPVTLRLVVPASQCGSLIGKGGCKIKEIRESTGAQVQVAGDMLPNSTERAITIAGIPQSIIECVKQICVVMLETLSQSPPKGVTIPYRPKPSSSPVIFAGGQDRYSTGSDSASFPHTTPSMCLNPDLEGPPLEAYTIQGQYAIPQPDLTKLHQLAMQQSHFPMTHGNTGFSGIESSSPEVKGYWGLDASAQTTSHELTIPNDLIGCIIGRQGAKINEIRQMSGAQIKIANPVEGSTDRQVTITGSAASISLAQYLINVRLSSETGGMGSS
UniProt Q03393, sequence (Q03393 whole entry, looked up): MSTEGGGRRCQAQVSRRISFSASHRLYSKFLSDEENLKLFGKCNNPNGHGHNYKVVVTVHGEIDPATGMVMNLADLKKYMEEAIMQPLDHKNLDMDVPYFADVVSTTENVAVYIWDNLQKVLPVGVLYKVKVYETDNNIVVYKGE
UniProt Q9H2H8, sequence (Q9H2H8 whole entry, looked up): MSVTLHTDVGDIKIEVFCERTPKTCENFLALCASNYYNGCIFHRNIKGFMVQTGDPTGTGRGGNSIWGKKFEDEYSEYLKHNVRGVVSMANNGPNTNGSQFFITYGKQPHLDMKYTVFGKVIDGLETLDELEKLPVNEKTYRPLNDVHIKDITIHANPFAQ

Target	log2 fold change (erlotinib)	log2 fold change [1]	log2 fold change [2]	log2 fold change [3]	log2 fold change [4]	log2 fold change [5]	log2 fold change [6]	log2 fold change [7]	log2 fold change [8]	log2 fold change (IRAK-1-4 Inhibitor I)	log2 fold change (ibrutinib)	log2 fold change [9]	log2 fold change (ralimetinib)	log2 fold change [10]	log2 fold change [11]	log2 fold change [12]	log2 fold change [13]	log2 fold change [14]	log2 fold change [15]	log2 fold change [16]
PUS3 (UniProt Q9BZE2)	-0.014	0.043	-0.028	-0.048	0.048	-0.006	-0.064	-0.028	0.097	-0.058	-0.034	-0.025	0.05	0.094	-0.046	0.045	0.136	-0.12	-0.006	0
PPIL3 (UniProt Q9H2H8)	0.022	0.071	0	-0.016	-0.039	-0.012	-0.028	-0.004	0.071	0.03	0.044	0.029	-0.023	-0.028	0.022	0.001	0.003	0.011	0.009	0.005
PI4K2B (UniProt Q8TCG2)	0.023	0.035	-0.041	-0.089	-0.002	-0.047	0.009	-0.07	0.136	0.026	-0.028	0.04	0.103	0.069	-0.063	-0.075	-0.005	-0.082	0.001	0.005
PYCR2 (UniProt Q96C36)	-0.013	0.014	0.011	-0.005	-0.013	0.003	-0.04	0.007	0.01	0.031	0.012	0.002	-0.007	-0.032	-0.007	-0.026	0.001	0.013	-0.017	-0.016
PRKAR2A (UniProt P13861)	0.001	0.032	0.02	-0.02	-0.009	0	-0.029	-0.252 (active)	-0.212	-0.06	0.044	-0.064	0.033	-0.032	0.018	0.015	0.005	0	0.011	0.036
PCBP2 isoform 3 (UniProt Q15366)	-0.017	0.005	-0.027	0.018	0.034	0.012	0.042	0.038	-0.022	-0.026	-0.007	0.025	0.021	0.022	-0.019	-0.034	0.06	-0.017	-0.016	-0.017
PCYT1B (UniProt Q9Y5K3)	-0.016	0.015	-0.006	0.046	-0.03	0.002	0.044	-0.041	-0.032	-0.023	-0.051	-0.007	0.003	0.013	-0.042	-0.039	-0.03	0.016	-0.002	0.026
PREP (UniProt P48147)	0.026	-0.016	0.028	-0.007	-0.002	0.002	-0.002	-0.024	0.014	-0.007	0.019	0	0.015	0.004	-0.008	0.011	-0.009	-0.006	0.006	0.011
PRIM1 (UniProt P49642)	-0.004	0.061	-0.011	-0.01	-0.03	0.02	0	-0.006	0.002	0.003	-0.016	0.014	0.056	0.056	0.016	0.027	-0.019	0.015	0.011	0.02
PTPN23 (UniProt Q9H3S7)	0.017	-0.029	0.016	-0.01	-0.023	0.008	-0.028	-0.013	-0.003	-0.004	0.024	0.007	0.029	0.007	-0.019	-0.014	0.01	-0.015	0.009	0.012
PI4KA (UniProt P42356)	0.018	-0.014	-0.055	0.035	0.075	-0.028	-0.027	-0.021	0.02	-0.003	0.012	0.119	0.011	-0.073	-0.045	0	-0.039	0.032	0.04	-0.002
PFN1 (UniProt P07737)	-0.022	-0.017	0.01	0.019	-0.007	-0.006	0.015	-0.002	0.01	-0.007	-0.018	-0.007	0.009	0.013	-0.022	-0.017	0.009	0.007	0	0.002
PTS (UniProt Q03393)	-0.018	-0.112	-0.018	0.034	0.001	0.074	-0.023	-0.069	0.002	0.028	0.213	0.015	0.021	-0.027	-0.041	-0.117	-0.102	0.034	-0.013	-0.017
PDPK1 (UniProt O15530)	-0.066	-0.007	-0.081	-0.047	-0.055	0.005	0.298	0.552 (active)	0.019	0.018	0.026	0.236	0.067	-0.075	0.021	0.163	-0.034	-0.056	-0.006	-0.021
PLEKHA5 isoform 6 (UniProt Q9HAU0)	-0.007	-0.021	0.016	-0.058	0.087	-0.021	-0.007	-0.002	-0.04	0.019	0.075	0.003	-0.004	-0.001	0.069	-0.013	-0.033	0.028	0.022	-0.036
PGGT1B (UniProt P53609)	-0.02	0.039	-0.076	-0.011	0.047	0.14	0.045	0.008	-0.018	-0.006	-0.018	0.004	-0.015	0.03	-0.092	0.002	0.032	-0.039	-0.011	0.007
